Where “and” joins values, the source holds several entries; their conditions need not be identical. Identical values can stand only once. Among all 16,000 compounds or so, about 5,700 (36%) were called active. Roughly 24% stayed inconclusive and do not appear here. Some of the results follow. Unmarked numbers belong to inactive results. Calls follow the shape of the dose curve; as a rule, active = well fitted curve in the direction sought with a large enough effect; inconclusive = small, poorly fitted or top-dose-only effect, or effect the other way; inactive = no such curve, though single readings can be large or run the other way.

The results in this text go back to PubChem BioAssay AID1851 (National Center for Advancing Translational Sciences (NCATS), 2009).
% is scaled to controls: 0 for no effect and ±100 for the full control effect.

The assay deals with Cytochrome P450 1A2 (Homo sapiens) (UniProt P05177). Nature of the assay: Cytochrome panel assay with activity outcomes. To be noted: recombinant CYP, pro-luciferin dealkylation, luminescence, p450-cyp1a2; series mostly up to 57.1 µM; activity, negative = inhibition: at the top concentration.
Chain of Cytochrome P450 1A2 (Homo sapiens) (P05177 whole entry, looked up): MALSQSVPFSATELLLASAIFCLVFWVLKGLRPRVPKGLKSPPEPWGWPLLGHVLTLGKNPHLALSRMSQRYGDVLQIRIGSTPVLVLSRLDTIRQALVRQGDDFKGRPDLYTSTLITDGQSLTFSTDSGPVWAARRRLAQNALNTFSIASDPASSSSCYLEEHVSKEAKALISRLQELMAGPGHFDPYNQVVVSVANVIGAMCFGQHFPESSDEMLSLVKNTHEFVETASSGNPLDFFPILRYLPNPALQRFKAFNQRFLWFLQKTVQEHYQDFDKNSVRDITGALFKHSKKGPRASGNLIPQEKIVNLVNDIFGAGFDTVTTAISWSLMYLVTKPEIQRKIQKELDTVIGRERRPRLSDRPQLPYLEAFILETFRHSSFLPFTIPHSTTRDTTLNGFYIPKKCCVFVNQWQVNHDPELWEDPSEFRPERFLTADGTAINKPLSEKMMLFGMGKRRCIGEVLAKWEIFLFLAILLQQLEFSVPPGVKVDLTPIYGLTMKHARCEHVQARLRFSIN
As to `CC(C)Sc1cc(N2CCOCC2)nc(-c2ccc(Cl)cc2)n1`, the AC50 was 5.62 µM (active).
For the molecule `CC(C)CO/N=C1/[C@H]2O[C@@H]2[C@@H](O)[C@H]2[C@H]1CCn1c(=O)n(C)c(=O)n12`, the activity, negative = inhibition was 8.17% [at 11.4 µM].
With `COCCn1c(=O)c(-c2ccc(F)cc2)nc2cnc(N3CCOCC3)nc21`, the AC50 is 5.01 µM (active).
Turning to `CCOC(=O)N1N=C(c2ccccc2)CC1(O)C(F)(F)F` (centres undefined), the AC50 was 15.8 µM (active).
Consider `N[C@@H]1[C@@H]2[C@@H]3C[C@H]4N(CC[C@@]14C(=O)C(=O)O)CC3=CCO[C@@H]2CC(=O)O`, for which the activity, negative = inhibition is -16.1% [at 11.4 µM].
Same read-out and setting: as for `Cc1nc2ccccn2c1/C(O)=C1\C(=O)C(=O)N(CCCn2ccnc2)C1c1ccncc1` (centres undefined), the figure is -11.6%.
`COC(=O)c1c(-c2ccccc2)csc1NC(=O)CSc1ncnc2sc(C)c(C)c12`: the “activity, negative = inhibition” value was -28.3%.
With `O=C(c1ccc(COc2ccc(F)cc2)o1)n1cccn1`, the AC50 is 10 µM (active).
With `COc1ccccc1CN1CC[C@@]2(CCCN(C(=O)c3cccn3C)C2)C1`, the “activity, negative = inhibition” value was 2.49%.
For `CC(C)NC(=O)N1CCC2(CC1)CCN(C(=O)c1cc(C(F)(F)F)cc(C(F)(F)F)c1)CC2`, the “activity, negative = inhibition” value was 2.82%.
The same measure, in the same setting: as for `CC(=O)N1CCC[C@@]2(CCN(Cc3nccs3)C2)C1`, the figure is -9.06%.
`O=C(O)c1cc(C(=O)O)nc(C(=O)O)c1`: the activity, negative = inhibition is -9.81% [at 11.4 µM].
Regarding `CC(C)(C)N1C(=O)[C@H]2[C@@H]3[C@H](O)[C@H](O)CC(=O)[C@H]3CC[C@H]2C1=O`, the activity, negative = inhibition is -8.79% [at 11.4 µM] and -4.69% [at 11.4 µM].
For the molecule `Cc1ccc(CCN2CC(C(=O)NCCN3CCCCCC3)CC2=O)cc1` (centres undefined), the AC50 entry was “inactive”.
With `O=C(Nc1cccc2ncccc12)c1ccc(-c2ccc(Br)cc2)o1`, the AC50 was 0.501 µM (active).
`CCOC(=O)c1cnc2cc(-c3ccc(C)cc3)nn2c1-c1ccccc1`: the concentration at half-maximal activity (AC50) was 2.24 µM (active).
Consider `CC1CN(C(=O)COc2ncnc3ccccc23)CC(C)O1` (centres undefined), for which the “activity, negative = inhibition” value was -4.54%.
For the molecule `Cc1cc(C)c(NC(=O)C[C@H](CC(=O)O)c2cccc3ccccc23)c(C(=O)N2CCC3(CCCC3)CC2)c1`, the “activity, negative = inhibition” value is 2.66%.
For the molecule `COc1cccc(NC(=S)NN2CCN(C)CC2)c1`, the “activity, negative = inhibition” value is -5.77%.
Consider `COc1ccc(C2/C(=C(/O)c3ccccc3)C(=O)C(=O)N2c2ccccn2)c(OC)c1` (centres undefined), for which the “activity, negative = inhibition” value is -28.1%.
`CS(=O)(=O)N(CC(=O)Nc1cccc(F)c1)c1cccc([N+](=O)[O-])c1`: the “activity, negative = inhibition” value was -3.74%.
Turning to `CN(Cc1cc(C(C)(C)C)cc(Br)c1O)Cc1cc(C(C)(C)C)cc(Br)c1O`, the AC50 was 3.16 µM (active).
`CC(=O)NCCNc1cc(-c2ccccc2C)ncn1`: the AC50 was 15.8 µM (active).
`Cc1nnc(-c2cnn(-c3ccccc3)c2N)n1Cc1ccccc1`: the AC50 is 14.1 µM (active).
For the molecule `COc1cc(/C=C(/C#N)c2nc3ccccc3[nH]2)ccc1OCC(=O)Nc1ccccc1C`, the “activity, negative = inhibition” value was 2.56%.
The same measure, in the same setting: the result for `Cc1ccc(C)n1NC(=O)c1ccccc1` reads -14.9%.
Same read-out and setting: the result for `Cc1ccc(/C=C/C2=Cc3c(sc(NC(=O)CSc4n[nH]c(N)n4)c3C#N)C(C)(C)C2)o1` reads -29.2%; that for `COc1cc(/C=C2/C(=N)N3OC(C)=CC3=NC2=O)ccc1OCCOc1ccc(C)cc1`, -8.75%.
Take `CO/N=C\[C@@H](C)[C@H](OCc1ccccc1)C(C)C`: the “activity, negative = inhibition” value was -4.31% [at 11.4 µM].
For `CC(CCc1ccccc1)NC(=O)C(=O)NCCO` (centres undefined), the “activity, negative = inhibition” value is -14%.
With `Cc1cccc(CNc2cc(-c3ccccc3Cl)ncn2)c1`, the AC50 is 3.16 µM (active).
Same read-out and setting: the result for `CC1CC2(CCCCC2)N2C(=O)C(=O)c3cccc1c32` (centres undefined) reads 2.24 µM (active); that for `CN(C)c1ncc2nc(-c3ccccc3)c(=O)n(CCC#N)c2n1`, 1.58 µM (active).
In the case of `COc1ccc(CNc2cc(-c3cccnc3)ncn2)c(OC)c1`, the AC50 was 1.26 µM (active).
For the molecule `O=C1C[C@@H](O)[C@@H](O)[C@H]2[C@@H]3C(=O)N(C[C@@H]4CCCO4)C(=O)[C@@H]3CC[C@H]12`, the activity, negative = inhibition was -4.6% [at 11.4 µM] and -8.21% [at 11.4 µM].
`CCCCN1C(=O)CC(Sc2ccccc2C(=O)O)C1=O` (centres undefined): the “activity, negative = inhibition” value was -6.77%.
As to `O=C(Nc1nnc(SCc2c(Cl)cccc2Cl)s1)C1CCCO1` (centres undefined), the AC50 is 17.8 µM (active).
The same measure, in the same setting: the result for `CN(C)C(=O)c1ccc(-c2nc(Nc3ccccc3)c3ccccc3n2)cc1` reads 0.398 µM (active).
For the molecule `C/C(=N\NC(N)=S)c1ccc[nH]1`, the AC50 is 3.16 µM (active).
Consider `CCNc1ncc2nc(-c3cc(F)cc(F)c3)c(=O)n(CCOC)c2n1`, for which the AC50 was 3.16 µM (active).
Consider `CCC(=O)N1CCc2cc(S(=O)(=O)NC(C(=O)NCc3ccc(F)cc3)C(C)C)ccc21` (centres undefined), for which the “activity, negative = inhibition” value was -20.8%.
Consider `CSc1nnc(-c2sccc2OCc2ccccc2)n1C`, for which the AC50 was 7.08 µM (active).
Turning to `Cn1cnc2c(NC3CCCC3)ncnc21`, the AC50 is 12.6 µM (active).
Same read-out and setting: as for `COc1cccc(-c2cc3nc(-c4ccccc4)cc(N4CCC5(CC4)OCCO5)n3n2)c1`, the figure is 0.251 µM (active).
As to `Cc1ccc(C2C(C(=O)c3sc(C)nc3C)=C(O)C(=O)N2CCN2CCOCC2)o1` (centres undefined), the “activity, negative = inhibition” value is -8.98%.
Consider `COCC(=O)N1CCC[C@@]2(CCN(Cc3ccc(C#N)cc3)C2)C1`, for which the “activity, negative = inhibition” value is 0.305%.
`C=CCNCCOCCOc1ccc(C)cc1[N+](=O)[O-]`: the AC50 is 0.794 µM (active).
As to `CCCc1cc2c(cc1NC(=O)c1ccccc1Cl)OCO2`, the AC50 was 2.51 µM (active).
On to `Cc1ccccc1-c1cc(N(C)C)ncn1`, for which the AC50 is 2 µM (active).

As a reminder, the AC50 is the concentration at which the activity in the assay is half-maximal.
